# Screens deposited in PubChem BioAssay by National Center for Advancing Translational Sciences (NCATS).
# HCMV antiviral: human cytomegalovirus inhibition; HFF cells, HCMV-luciferase reporter, 72 h; hits give low values; activity change, negative = inhibition, % at 57.5 µM; 410,000 compounds, 4.5% hits; AID 1259415; in the data active = activity change below about -60%; inconclusive = no clear call, values can overlap the other calls; inactive = above about -39%
#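 Steps: HFFs plated, 16 h 37C; compounds added; HCMV-luciferase added to MOI 1 PFU/cell; 72 h 37C; OneGlo reagent, 5 min room temperature; luminescence read, normalized to controls.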
# Sm TGR block: blocks Schistosoma mansoni thioredoxin glutathione reductase; 360,000 compounds, 3% hits; purified TGR, DTNB reduction, TNB absorbance 405 nm; Potency, µM (series often up to 114 µM), for the others: at the top dose activity change, negative = inhibition, actives largely listed as inhibitors; Q962Y6; note: potency is the fitted concentration of half-maximal effect; nearly all actives have a fitted effect of over 60% in size
#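 Kinetic colorimetric format: TGR-catalysed, NADPH-driven DTNB reduction monitored via TNB absorbance. Enzyme dispensed at 20 nM; compound exposure 15 min at room temperature before reaction start.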
# Vaccinia Venus: inhibitors of vaccinia virus (Venus reporter); Potency, µM (series often up to 36.5 µM), for the others: at the top dose activity change, negative = inhibition, most hits filed as inhibitors; AID 720580; Vaccinia virus Venus reporter expression, fluorescence; 330,000 compounds, 0.46% hits; calls by dose curve; tested in A549 cells; note: potency is the fitted concentration of half-maximal effect; nearly all actives have a fitted effect of over 30% in size
# FMDV antiviral: blocks foot and mouth disease virus; FMDV antiviral cell-based qHTS; Potency, µM (highest dose often 57.9 µM), inactives show at the top dose activity change, negative = inhibition, usual class: inhibitors; 410,000 compounds, 1.2% hits; AID 1159524; calls by dose curve; tested in HEK293T cells; note: read-out not given here; potency is the fitted concentration of half-maximal effect; nearly all actives have a fitted effect of over 45% in size
# VACV mCherry inh: vaccinia inhibition (mCherry reporter) | 310,000 compounds, 0.63% hits | AID 720579 | Vaccinia virus mCherry reporter infection, fluorescence | Potency, µM (series often up to 36.5 µM), without a hit: at the highest dose activity change, negative = inhibition, hits mostly inhibitors; calls by dose curve; tested in A549 cells; note: potency is the fitted concentration of half-maximal effect; nearly all actives have a fitted effect of over 35% in size
# HCV inh: inhibitors of hepatitis C virus infection; Potency, µM (doses to about 41.8 µM), for the others: at the top dose activity change, negative = inhibition, usual class: inhibitors; Huh7.5.1 HCVcc-Cre infection, luciferase reporter, 44 h; 340,000 compounds, 3.4% hits; note: potency is the fitted concentration of half-maximal effect
#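 Infectious HCVcc-Cre (~0.5 moi) was added to cells just after compound, with cells seeded 4 h earlier at 1,000 per well. Luciferase activity after 44 h culture reported infection; substrate was incubated 15 min at room temperature before reading.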
# * hit, by the source's call; i = inactive; ? = inconclusive; . = not tested or not shown; [ ] = remark or other dose. Rows were chosen to be rich in hits. Some 9.3% of all compounds tested hit in one or more screens of this group. Unless noted, calls come from the whole dose curve; as a rule, active = well fitted curve in the direction sought with a large enough effect; inconclusive = small, poorly fitted or top-dose-only effect, or another doubt; inactive = no such curve, though single readings can be large; an effect the other way counts as inactive or inconclusive. % is set by controls: 0 for no effect and ±100 for the full control effect.
SMILES,HCMV antiviral,Sm TGR block,Vaccinia Venus,FMDV antiviral,VACV mCherry inh,HCV inh
Cc1ccc(Cn2c(C)nc3ccc([N+](=O)[O-])cc3c2=O)cc1,53,-20%,.,?,.,-29%
Cc1cc(N(CCO)CCO)ccc1C(c1ccc(N(CCO)CCO)cc1C)c1ccccc1Cl,-9,-10%,?,-17%,?,?
CN1Cc2c(N3CCOCC3)nc(SCc3ccccc3)c(C#N)c2CC1(C)C,-21,12%,.,-11%,.,10µM*
COc1ccc(-n2c(SCC(=O)c3c(N)n(C)c(=O)n(C)c3=O)nc3ccccc32)cc1,42,-2%,2%,-18%,.,-1%
Cc1cccc(OCCCn2c(=O)oc3ccc(C)cc32)c1,-80*,23%,-2%,-8%,-14%,3%
O=[N+]([O-])c1ccc(CN2CCN(c3ccccc3Cl)CC2)o1,-20,0%,.,-11%,.,7%
CCN(CC)C(=O)c1c[nH]c2ccc(S(=O)(=O)Nc3cc(C)cc(C)c3)cc2c1=O,-12,-31%,-4%,11%,-12%,18%
COc1cc(OC)c(OC)cc1/C=C1\CCC/C(=C\c2cc(OC)c(OC)cc2OC)C1=O,-90*,-2%,-9%,?,-28%,-27%
CCCCOc1cccc(C(=O)Nc2cccc3ccc(C)nc23)c1,-20,0%,-1%,-11%,-10%,.
CCCc1cc(=O)n2c(C(=O)Nc3ccc(OCC)cc3)c(C(=O)Nc3ccc(C)cc3)sc2n1,-84*,8%,-23%,-18%,-18%,.
CCCCCC1CC(CC#CCN2CCOCC2)C(=O)O1 (stereo unspecified),14,22µM*,-5%,-25%,-14%,-8%
COc1ccc(NC(=O)C(=O)NCC(c2ccco2)N2CCc3ccccc32)cc1 (stereo unspecified),.,-2%,-19%,-3%,-1%,?
CC[n+]1c(C=C2C=C(C)OC(C)=C2)sc2ccccc21,-98*,2%,79%,?,-29%,2.5µM*
CCOC(=O)C1(CCOc2ccccc2)CCN(Cc2cccc(O)c2)CC1,31,?,-17%,-24%,-10%,-18%
NC(=O)NC1CCCc2c1[nH]c1ccc(Cl)cc21 (stereo unspecified),-6,-1%,-3%,-34%,i,6.3µM*
CC(=O)c1cc(CN2CCN(C(C)C)C(CCO)C2)cs1 (stereo unspecified),-33,-13%,-20%,-9%,i,-1%
O=C(COC(=O)CCN1C(=O)c2ccccc2C1=O)Nc1ccccc1[N+](=O)[O-],?,-12%,-13%,-17%,i,4%
C/C(=N\NC(=O)c1cc(-c2cccc([N+](=O)[O-])c2)n[nH]1)c1ccccc1O,39,-7%,?,-19%,10µM*,11%
CC1=C(C(=O)N2CCOCC2)C(c2ccsc2)C2=C(CCCC2=O)N1 (stereo unspecified),-2,45µM*,.,2%,.,10%
CC1CC(C)CN(S(=O)(=O)c2ccc3c(c2)oc(=O)n3CC(=O)N(C)Cc2ccccc2)C1 (stereo unspecified),-79*,-14%,?,-27%,?,-28%
Cc1ccc(/C=[N+](/C)[O-])cc1,-24,5%,-13%,-11%,-2%,16%
Cc1ccc(NS(=O)(=O)c2ccc(CCC(=O)NCc3ccccn3)cc2)cc1,-24,.,4%,12%,-3%,0%
COc1cccc(CN(CC(=O)NCc2ccco2)C(=O)CNS(=O)(=O)c2ccccc2)c1,-61*,-21%,-7%,24%,-15%,13%
COc1ccc([C@H]2CC(=O)C=C(c3cccc(Br)c3)C2)cc1OC,19,.,?,?,-24%,?
CN1C(=O)C(CC(=O)NCCc2ccccc2)N(NC(=O)c2ccc(Cl)cc2)C1=S (stereo unspecified),-74*,13%,.,-10%,.,-8%
SMILES,HCMV antiviral,Sm TGR block,Vaccinia Venus,FMDV antiviral,VACV mCherry inh,HCV inh
C/C(=N\Nc1ncc(Cl)cc1Cl)c1ccc(C#N)cc1,-18,56%,-29%,1%,-3%,-10%
COc1ccc(-c2n[nH]c(C)c2-c2ccc(Cl)cc2)c(O)c1OC,?,-9%,.,32µM*,.,14µM*
CCOC(=O)C(=CNNc1c(C)csc1C(=O)OC)C(=O)OCC,-10,56µM*,.,-27%,.,-18%
COc1ccc(-c2cc(C(=O)N3CCCCCC3)no2)cc1OC,39,-9%,-8%,72%,i,6%
CS(=O)(=O)Nc1ccc(-c2cnc3cccnn23)cc1,-64*,.,-8%,1%,-2%,.
CCn1c(COc2ccc(C)cc2)nnc1SCc1nc2ccccc2[nH]1,-65*,8%,.,?,.,14µM*
O=C(c1ccc(S(=O)(=O)N2CCc3ccccc3C2)cc1)N1CCCCC1,-62*,-11%,.,-24%,.,?
COc1cccc(C(=O)C2CCCN(Cc3ccccn3)C2)c1 (stereo unspecified),46,-9%,-4%,-18%,-9%,-4%
CC(C)Cn1c(SCC(=O)N2CCN(S(=O)(=O)c3ccccc3)CC2)nc2ccccc21,-68*,-8%,-12%,.,-4%,?
Cc1nn(Cc2ccccc2)c(C)c1C=C1C(=O)NC(=S)NC1=O,-1,7.9µM*,-3%,14µM*,i,16%
CCN=C1NN=C(c2cc(C)n(Cc3ccco3)c2C)CS1,-84*,-16%,1%,0.079µM*,i,-23%
CC1(C(=O)N/N=C/c2c(F)c(F)c(F)c(F)c2F)CC1(Cl)Cl (stereo unspecified),?,.,1%,-22%,-7%,11µM*
COc1ccccc1N1CCN(Cc2ccc(-c3ccccc3[N+](=O)[O-])o2)CC1,55,25µM*,.,-27%,.,?
O=C(Cn1c(-c2cncs2)nc2ccccc21)NCCc1ccccc1,-35,38%,0%,-6%,10%,-11%
COc1ccc(N2CCc3c(C)nc4c(OC)cc(OC)cc4c32)c(OC)c1,-20,4%,.,0%,.,11µM*
CCc1nn2cc(C(=O)c3cc(Cl)ccc3O)cnc2c1-c1ccc(F)cc1,-70*,-15%,-6%,?,-14%,?
COc1cccc(N2CCc3c(C)nc4ccc(Cl)cc4c32)c1,-22,1%,?,?,-17%,?
CCOc1ccc(C2CC(c3cccc(OC)c3OC)n3nnnc3N2)cc1Cl (stereo unspecified),1,10%,-23%,-16%,-27%,11µM*
COc1cc(SC)ccc1C(=O)Nc1ccon1,-107*,4%,.,53%,.,?
Cc1ccccc1/C=C/C12NC(=O)CN1c1ccccc1C2(C)C (stereo unspecified),-11,8%,-27%,19%,-3%,-21%
CCCC1=Nc2cc(C(=O)NC3CCCCC3)ccc2Sc2ccc(C)cc21,-91*,1%,?,-3%,?,.
COc1ccc(S(=O)(=O)Cc2ccc(C(=O)N3CCC(C(N)=O)CC3)o2)cc1,-7,-19%,2%,-22%,i,14%
CC(C)N1C(=O)/C(=C/c2nc3ccccc3c(=O)n2-c2ccccc2)c2ccccc21,-105*,2%,-13%,28µM*,-2%,?
